This is part of a sample that, as a whole, favours compounds with a hit. Of some 83,000 tested, about 20% had one in any assay.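 The test compound was applied at a single concentration to cells in 96-well plates for 48 hours, and percent growth was recorded.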 Active and inactive are the calls of the source. How the source made its calls: active means growth percent below 10; inactive means the rest.
Legend:
Assay in all cases: NCI-60 one-dose screen, 48 h (100 = growth as untreated, 0 = no growth, -100 = all killed)
Settings in all cases: 10 µM unless noted
[1] = system: NCI-H23 lung
[2] = system: NCI-H226 lung
[3] = system: NCI-H322M lung
[4] = system: HOP-62 NSCLC
[5] = system: NCI-H460 lung
[6] = system: HOP-92 NSCLC
[7] = system: NCI-H522 lung
[8] = system: A549/ATCC NSCLC
[9] = system: 786-0 renal
[10] = system: COLO 205 colon
[11] = system: DU-145 prostate
[12] = system: K-562 leukemia
[13] = system: MALME-3M melanoma
[14] = system: MDA-MB-231 breast
[15] = system: RXF 393 renal
[16] = system: SF-268 CNS
[17] = system: SF-295 CNS
[18] = system: SF-539 CNS
[19] = system: UACC-257 melanoma
[20] = system: M14 melanoma

Measured: growth

Cc1cc(C)nc(NS(=O)(=O)c2ccc(Nc3ccc4c5c(n(CCCN(C)C)c(=O)c4c3)-c3ccccc3C5=O)cc2)n1
inactive: [1] 83.9% | [2] 83.3% | [3] 109% | [4] 70.1% | [5] 28.9% | [6] 90.1% | [7] 73% | [8] 52.3% | [9] 80.5% | [10] 70.4% | [11] 69% | [12] 74.7% | [13] 102% | [14] 108% | [15] 115% | [16] 77.9% | [17] 83.3% | [18] 96.3% | [19] 108% | [20] 89.8%

COC(=O)/C=C1\SC(=Nc2ccc(C(F)(F)F)cc2)N(CCc2c[nH]c3ccccc23)C1=O
active: [1] -4.71% | [2] -62.7% | [3] -11% | [4] -64.2% | [5] -47.4% | [6] -48.7% | [7] -65% | [8] 3.32% | [9] -74.1% | [10] -62.9% | [11] -65.4% | [12] -0.591% | [13] -89.6% | [14] -63.7% | [15] -70.2% | [16] -3.91% | [17] -81.4% | [18] -91.2% | [19] -50.3% | [20] -45.6%

CCCn1c2cc(OCc3cn(-c4ccc(Br)cc4)nn3)ccc2c2ccnc(C)c21
inactive: [1] 81.7% | [2] 25.6% | [3] 71.5% | [4] 63.9% | [5] 36.2% | [6] 60% | [7] 76.1% | [8] 53.7% | [9] 36.7% | [10] 42% | [11] 90.2% | [12] 35.4% | [13] 87.1% | [14] 50.5% | [15] 51% | [16] 88% | [17] 65.6% | [18] 36.4% | [19] 53.3% | [20] 67.5%

S=C(Nc1ccccc1)c1ccccn1
inactive: [1] 87.5% | [2] 94.7% | [3] 101% | [4] 75.2% | [5] 100% | [6] 84.6% | [7] 74.4% | [8] 91.7% | [9] 96.5% | [10] 67.9% | [11] 120% | [12] 99.7% | [13] 114% | [14] 102% | [15] 128% | [16] 105% | [17] 114% | [18] 91.1% | [19] 31.3% | [20] 90.6%

Nc1c(C(=O)c2ccccc2)sc2nc(-c3cc4ccccc4o3)cc(-c3ccc(Cl)cc3)c12
active: [6] -6.31%
inactive: [1] 89.9% | [2] 112% | [3] 87% | [4] 102% | [5] 103% | [7] 84.7% | [8] 106% | [9] 107% | [10] 99.4% | [11] 90.8% | [12] 102% | [13] 101% | [14] 85.5% | [15] 113% | [16] 94.8% | [17] 129% | [18] 105% | [19] 104% | [20] 107%

NC(=O)c1ccc(C2C3=C(CCCC3=O)OC3=C2C(=O)c2ccccc2C3=O)cc1 (stereo not given)
active: [1] -34.7% | [5] 7.97% | [7] -26.5% | [10] -1.47% | [12] 5.5% | [13] -16.3% | [14] 5.67% | [16] 9.54% | [18] 0.536% | [19] -7.13% | [20] -0.786%
inactive: [2] 113% | [3] 104% | [4] 23.6% | [6] 71.2% | [8] 26.7% | [9] 94.8% | [11] 12.1% | [15] 60% | [17] 42.9%

O=C1[C@@H](OS(=O)(=O)CC(F)(F)F)[C@H](c2ccc(F)cn2)N1c1cc2c3ccccc3ccc2c2ccccc12
inactive: [1] 84.5% | [2] 92.3% | [3] 104% | [4] 88.6% | [5] 104% | [6] 71.4% | [7] 35.7% | [8] 82.5% | [9] 71.7% | [10] 101% | [11] 84.5% | [12] 44.5% | [13] 95% | [14] 71.2% | [15] 85.9% | [16] 78.9% | [17] 83.3% | [18] 87.1% | [19] 79% | [20] 72.9%

C=C1C(=O)O[C@H]2[C@H]1CCC(/C=N/c1ncc(Br)cc1N)=C\CC[C@@]1(C)O[C@@H]21
inactive: [1] 49.2% | [2] 51.9% | [3] 85.3% | [4] 67.3% | [5] 58.3% | [8] 57.4% | [11] 15.5% | [16] 52.5% | [17] 70.3% | [18] 25.8% | [19] 22%
active: [6] -15.2% | [7] -51.7% | [9] -13.9% | [10] -60% | [12] 2.64% | [13] -9.18% | [14] -15.5% | [15] -79.3% | [20] -12.4%

CCOC(=O)C(=Cc1c(-c2ccccc2)[nH]c2ccccc12)C(=O)OCC
inactive: [1] 50.7% | [2] 60.1% | [3] 81.3% | [4] 75.9% | [5] 21.5% | [8] 40.3% | [9] 90.4% | [10] 58.7% | [11] 58.7% | [13] 95.5% | [14] 63.3% | [15] 51.9% | [16] 60.7% | [18] 88.1% | [19] 44.3% | [20] 47.8%
active: [6] -5.04% | [7] -33.7% | [12] -6.49% | [17] -10.2%

Cc1nccc2c3ccc(OCc4cn(-c5ccc(Br)cc5)nn4)cc3n(CC(C)C)c12
inactive: [1] 40.1% | [2] 58.1% | [3] 90.6% | [4] 65.8% | [5] 44.3% | [6] 16.4% | [7] 26.5% | [8] 41.1% | [9] 28.5% | [10] 15.1% | [11] 76% | [12] 14.8% | [13] 51.1% | [14] 46.9% | [15] 46.1% | [16] 68.4% | [17] 40% | [18] 61.4% | [19] 27.3% | [20] 42.6%

CC(=O)O[C@@H]1C[C@]2(C)[C@H]3[C@H](O)C[C@@H]4C5=CC(C)(C)CC[C@]5(C)CC[C@@]4(C)[C@]3(C)CC[C@H]2C(C)(C)[C@H]1O
inactive: [1] 95.7% | [2] 99.4% | [3] 118% | [4] 101% | [5] 102% | [6] 115% | [7] 103% | [8] 94% | [9] 99.3% | [10] 117% | [11] 107% | [12] 108% | [13] 107% | [14] 113% | [15] 111% | [16] 101% | [17] 104% | [18] 102% | [19] 110% | [20] 99.3%

COc1cc(C)ccc1Oc1nc(Nc2ccc(N3CCOCC3)cc2)ncc1N=Cc1cc(C(F)(F)F)cc(C(F)(F)F)c1
inactive: [1] 70.4% | [2] 55.4% | [3] 79.7% | [4] 61.1% | [5] 44.6% | [6] 67.8% | [7] 27.3% | [8] 70% | [9] 76.6% | [10] 68.3% | [11] 83.7% | [12] 37.7% | [13] 91.7% | [14] 82.9% | [15] 38.4% | [16] 69% | [17] 75.8% | [18] 73.8% | [19] 79.2% | [20] 77.7%

COCCOCCOCc1n(Cc2ccc3ccccc3c2)c2ccccc2[n+]1Cc1ccc2ccccc2c1
inactive: [2] 17.2% | [3] 40.5% | [4] 17.2% | [5] 10.3% | [8] 33.1% | [9] 23.6% | [11] 32.7% | [12] 11% | [15] 21.1% | [16] 17.9% | [17] 13.1% | [18] 37.2%
active: [1] 5.56% | [6] -32.1% | [7] -16.6% | [10] -60.7% | [13] -18.1% | [14] -1.76% | [19] -13.1% | [20] 6.95%

C[C@H]1[C@H](C)CC[C@]2(C(=O)OCCCC[P+](c3ccccc3)(c3ccccc3)c3ccccc3)CC[C@]3(C)C(=CC[C@@H]4[C@@]5(C)CC[C@H](OC(=O)C(Cl)Cl)C(C)(C)[C@@H]5CC[C@]43C)[C@H]12
active: [1] -48.3% | [2] -78.8% | [3] -10.6% | [4] -65% | [5] -83.8% | [6] -70.1% | [7] -55% | [8] -41.9% | [9] -83.5% | [10] -84.9% | [11] -35.2% | [12] -57.4% | [13] -85.2% | [14] -68.8% | [15] -91.4% | [16] -31.8% | [17] -77.9% | [18] -78.8% | [19] -78.9% | [20] -82.7%

Cc1nc(C)c(C)nc1C
inactive: [1] 102% | [2] 104% | [3] 103% | [4] 100% | [5] 109% | [6] 103% | [7] 84.6% | [8] 86.6% | [9] 96.9% | [10] 119% | [11] 108% | [12] 93.1% | [13] 102% | [14] 108% | [15] 120% | [16] 105% | [17] 107% | [18] 104% | [19] 88.1% | [20] 101%
